Assay [1] deals with MAP/microtubule affinity-regulating kinase 3 (Homo sapiens) (UniProt P27448). As to conditions: at 1 µM.
Assay [2] has as its target T1, MAP/microtubule affinity-regulating kinase 4 (Homo sapiens) (UniProt Q96L34).
T1 sequence (whole entry): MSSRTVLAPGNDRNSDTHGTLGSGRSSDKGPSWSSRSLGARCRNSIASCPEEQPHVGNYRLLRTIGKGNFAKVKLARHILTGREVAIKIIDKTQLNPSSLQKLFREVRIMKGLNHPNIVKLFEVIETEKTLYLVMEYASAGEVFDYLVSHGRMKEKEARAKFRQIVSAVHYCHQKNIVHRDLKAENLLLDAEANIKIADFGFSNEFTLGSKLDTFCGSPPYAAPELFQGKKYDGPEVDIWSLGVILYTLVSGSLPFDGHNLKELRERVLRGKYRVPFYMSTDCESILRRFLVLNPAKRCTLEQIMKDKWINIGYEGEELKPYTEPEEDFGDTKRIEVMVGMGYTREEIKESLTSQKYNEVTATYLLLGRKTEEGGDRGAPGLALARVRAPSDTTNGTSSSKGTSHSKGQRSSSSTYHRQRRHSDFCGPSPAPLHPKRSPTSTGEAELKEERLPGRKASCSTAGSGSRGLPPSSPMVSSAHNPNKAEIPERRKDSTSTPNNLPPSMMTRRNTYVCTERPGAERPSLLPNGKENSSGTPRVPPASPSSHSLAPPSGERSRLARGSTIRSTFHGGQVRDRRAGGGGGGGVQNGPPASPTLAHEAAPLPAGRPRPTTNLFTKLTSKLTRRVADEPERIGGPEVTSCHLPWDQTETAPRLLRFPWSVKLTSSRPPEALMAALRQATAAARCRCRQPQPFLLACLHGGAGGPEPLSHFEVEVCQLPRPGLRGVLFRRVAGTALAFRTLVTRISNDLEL
The conditions noted are these: at 0.1 µM.

Assay [3] deals with T1, MAP/microtubule affinity-regulating kinase 4 (Homo sapiens). As to conditions: at 1 µM.
Assay [4] deals with Maternal embryonic leucine zipper kinase (Homo sapiens) (UniProt Q14680). As to conditions: at 0.1 µM.
Maternal embryonic leucine zipper kinase (Homo sapiens), sequence (Q14680 whole entry, looked up): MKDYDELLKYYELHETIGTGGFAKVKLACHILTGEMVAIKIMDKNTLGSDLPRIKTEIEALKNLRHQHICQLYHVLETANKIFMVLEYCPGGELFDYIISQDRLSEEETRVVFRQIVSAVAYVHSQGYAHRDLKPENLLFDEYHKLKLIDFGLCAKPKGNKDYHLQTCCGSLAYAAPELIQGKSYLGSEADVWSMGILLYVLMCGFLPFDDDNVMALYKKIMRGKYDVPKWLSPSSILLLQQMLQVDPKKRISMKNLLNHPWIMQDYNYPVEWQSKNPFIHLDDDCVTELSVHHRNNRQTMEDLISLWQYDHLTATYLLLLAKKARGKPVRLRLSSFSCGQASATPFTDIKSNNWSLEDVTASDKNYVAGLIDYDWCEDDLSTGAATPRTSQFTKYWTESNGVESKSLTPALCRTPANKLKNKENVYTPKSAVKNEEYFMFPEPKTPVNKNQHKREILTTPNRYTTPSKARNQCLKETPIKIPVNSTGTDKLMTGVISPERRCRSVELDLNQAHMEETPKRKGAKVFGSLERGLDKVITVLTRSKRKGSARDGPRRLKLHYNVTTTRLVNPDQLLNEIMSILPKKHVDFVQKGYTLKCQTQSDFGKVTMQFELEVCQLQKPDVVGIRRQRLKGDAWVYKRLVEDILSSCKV
For assay [5] the target is unchanged. As to conditions: at 1 µM.
In assay [6] the target is MAP kinase-interacting serine/threonine-protein kinase 1 (Homo sapiens) (UniProt Q9BUB5). As to conditions: at 0.1 µM.
MAP kinase-interacting serine/threonine-protein kinase 1 (Homo sapiens), sequence (Q9BUB5 whole entry, looked up): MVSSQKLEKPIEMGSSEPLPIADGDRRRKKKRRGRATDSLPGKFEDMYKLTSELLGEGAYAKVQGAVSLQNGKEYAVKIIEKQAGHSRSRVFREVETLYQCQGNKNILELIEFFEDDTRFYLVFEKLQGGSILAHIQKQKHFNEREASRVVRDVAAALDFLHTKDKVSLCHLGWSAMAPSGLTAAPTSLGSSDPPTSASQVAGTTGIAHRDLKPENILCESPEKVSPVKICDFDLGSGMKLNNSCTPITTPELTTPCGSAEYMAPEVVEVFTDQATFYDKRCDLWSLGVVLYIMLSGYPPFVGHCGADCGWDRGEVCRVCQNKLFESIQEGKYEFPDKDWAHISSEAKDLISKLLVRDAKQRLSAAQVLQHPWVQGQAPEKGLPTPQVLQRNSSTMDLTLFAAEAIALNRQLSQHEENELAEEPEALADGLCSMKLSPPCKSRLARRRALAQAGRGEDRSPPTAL
Assay [7] shares this target. As to conditions: at 1 µM.
The target in assay [8] is MAP kinase-interacting serine/threonine-protein kinase 2 (Homo sapiens) (UniProt Q9HBH9). The conditions noted are these: at 0.1 µM.
For assay [9] the target is unchanged. The conditions noted are these: at 1 µM.
For assay [10], the target named is Serine/threonine-protein kinase MARK2 (Homo sapiens) (UniProt Q7KZI7). The conditions noted are these: at 1 µM.
Serine/threonine-protein kinase MARK2 (Homo sapiens), sequence (Q7KZI7 whole entry, the tested form may be a part): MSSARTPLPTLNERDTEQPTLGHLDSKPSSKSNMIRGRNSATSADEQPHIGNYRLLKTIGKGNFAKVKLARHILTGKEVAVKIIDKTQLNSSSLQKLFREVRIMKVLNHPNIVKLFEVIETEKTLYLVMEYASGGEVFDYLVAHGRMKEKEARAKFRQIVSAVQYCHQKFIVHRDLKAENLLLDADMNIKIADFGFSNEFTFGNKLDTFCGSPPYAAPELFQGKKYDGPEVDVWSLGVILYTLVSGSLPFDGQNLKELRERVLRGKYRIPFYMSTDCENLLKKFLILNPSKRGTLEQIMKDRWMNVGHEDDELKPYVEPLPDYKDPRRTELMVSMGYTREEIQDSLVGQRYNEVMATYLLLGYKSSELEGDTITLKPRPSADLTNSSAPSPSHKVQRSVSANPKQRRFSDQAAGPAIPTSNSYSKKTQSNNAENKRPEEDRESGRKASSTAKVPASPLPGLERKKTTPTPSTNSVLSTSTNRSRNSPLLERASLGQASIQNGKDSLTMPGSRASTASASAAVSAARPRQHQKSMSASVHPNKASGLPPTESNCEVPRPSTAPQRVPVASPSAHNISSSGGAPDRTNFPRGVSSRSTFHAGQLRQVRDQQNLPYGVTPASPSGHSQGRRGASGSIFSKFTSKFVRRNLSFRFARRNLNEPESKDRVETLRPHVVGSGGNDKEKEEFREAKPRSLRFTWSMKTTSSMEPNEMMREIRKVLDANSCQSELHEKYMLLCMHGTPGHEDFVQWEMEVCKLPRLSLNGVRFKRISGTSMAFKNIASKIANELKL
The target in assay [11] is PAS domain-containing serine/threonine-protein kinase (Homo sapiens) (UniProt Q96RG2). The conditions noted are these: at 0.1 µM.
PAS domain-containing serine/threonine-protein kinase (Homo sapiens), sequence (Q96RG2 whole entry, the tested form may be a part): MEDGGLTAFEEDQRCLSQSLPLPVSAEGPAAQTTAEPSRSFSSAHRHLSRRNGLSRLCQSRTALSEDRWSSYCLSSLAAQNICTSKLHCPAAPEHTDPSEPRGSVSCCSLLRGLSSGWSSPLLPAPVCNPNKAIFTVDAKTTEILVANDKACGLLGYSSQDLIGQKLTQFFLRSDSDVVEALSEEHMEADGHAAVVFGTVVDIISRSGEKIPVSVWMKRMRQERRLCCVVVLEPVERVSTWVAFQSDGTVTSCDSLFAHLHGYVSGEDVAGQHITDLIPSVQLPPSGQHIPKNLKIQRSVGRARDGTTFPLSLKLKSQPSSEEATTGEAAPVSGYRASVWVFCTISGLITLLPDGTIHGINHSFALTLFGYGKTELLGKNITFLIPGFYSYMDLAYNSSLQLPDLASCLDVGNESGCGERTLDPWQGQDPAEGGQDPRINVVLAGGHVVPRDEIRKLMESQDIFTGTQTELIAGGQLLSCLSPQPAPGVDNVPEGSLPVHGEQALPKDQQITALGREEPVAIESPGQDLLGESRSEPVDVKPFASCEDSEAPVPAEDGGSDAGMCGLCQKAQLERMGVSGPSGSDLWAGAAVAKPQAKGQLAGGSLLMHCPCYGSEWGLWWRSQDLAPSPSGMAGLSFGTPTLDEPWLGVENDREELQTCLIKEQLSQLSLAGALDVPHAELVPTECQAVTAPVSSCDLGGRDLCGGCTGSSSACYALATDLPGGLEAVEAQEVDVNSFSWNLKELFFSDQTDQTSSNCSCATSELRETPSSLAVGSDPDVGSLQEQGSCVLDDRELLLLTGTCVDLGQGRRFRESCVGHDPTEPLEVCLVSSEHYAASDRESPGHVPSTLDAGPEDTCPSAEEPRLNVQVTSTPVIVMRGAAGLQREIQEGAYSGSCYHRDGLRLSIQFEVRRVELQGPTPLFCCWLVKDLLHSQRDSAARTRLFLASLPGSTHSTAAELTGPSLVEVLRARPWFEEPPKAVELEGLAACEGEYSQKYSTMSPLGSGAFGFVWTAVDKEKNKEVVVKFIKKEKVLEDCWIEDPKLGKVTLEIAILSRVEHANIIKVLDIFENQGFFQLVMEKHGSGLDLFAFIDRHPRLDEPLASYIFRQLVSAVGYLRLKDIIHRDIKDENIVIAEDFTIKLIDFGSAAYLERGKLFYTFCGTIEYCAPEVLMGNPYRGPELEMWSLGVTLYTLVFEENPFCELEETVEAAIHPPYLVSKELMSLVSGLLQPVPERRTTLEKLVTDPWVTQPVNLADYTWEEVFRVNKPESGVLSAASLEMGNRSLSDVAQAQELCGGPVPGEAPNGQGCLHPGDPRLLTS
The target is the same in assay [12]. As to conditions: at 1 µM.
Assay [13] addresses Phosphorylase b kinase gamma catalytic chain, skeletal muscle/heart isoform (Homo sapiens) (UniProt Q16816). The conditions noted are these: at 0.1 µM.
For assay [14] the target is unchanged. As to conditions: at 1 µM.
For assay [15], the target named is T2, Phosphorylase b kinase gamma catalytic chain, liver/testis isoform (Homo sapiens) (UniProt P15735).
T2 sequence (whole entry): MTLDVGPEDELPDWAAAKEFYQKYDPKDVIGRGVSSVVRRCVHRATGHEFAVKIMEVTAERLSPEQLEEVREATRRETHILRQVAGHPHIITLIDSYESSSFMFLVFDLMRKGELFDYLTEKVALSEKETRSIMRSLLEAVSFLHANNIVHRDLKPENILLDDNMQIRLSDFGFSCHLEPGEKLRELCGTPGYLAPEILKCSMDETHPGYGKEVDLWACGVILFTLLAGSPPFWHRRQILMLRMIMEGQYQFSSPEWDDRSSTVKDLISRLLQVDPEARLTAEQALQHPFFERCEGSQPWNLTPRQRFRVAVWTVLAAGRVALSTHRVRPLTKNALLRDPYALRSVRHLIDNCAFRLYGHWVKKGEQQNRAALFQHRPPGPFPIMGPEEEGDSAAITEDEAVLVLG
The conditions noted are these: at 0.1 µM.

Assay [16] has as its target T2, Phosphorylase b kinase gamma catalytic chain, liver/testis isoform (Homo sapiens). As to conditions: at 1 µM.
The target of assay [17] is Serine/threonine-protein kinase pim-1 (Homo sapiens) (UniProt P11309). The conditions noted are these: at 0.1 µM.
Serine/threonine-protein kinase pim-1 (Homo sapiens), sequence (P11309 whole entry, looked up): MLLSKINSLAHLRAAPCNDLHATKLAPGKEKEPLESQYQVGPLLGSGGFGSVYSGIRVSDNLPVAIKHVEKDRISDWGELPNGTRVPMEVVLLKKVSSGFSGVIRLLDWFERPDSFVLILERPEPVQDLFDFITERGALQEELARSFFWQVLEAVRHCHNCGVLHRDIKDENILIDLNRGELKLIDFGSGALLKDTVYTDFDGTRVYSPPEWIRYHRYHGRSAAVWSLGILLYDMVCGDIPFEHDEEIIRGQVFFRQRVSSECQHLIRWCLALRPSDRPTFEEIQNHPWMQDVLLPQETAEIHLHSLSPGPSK
Assay [18] shares this target. As to conditions: at 1 µM.
For assay [19], the target named is Serine/threonine-protein kinase pim-2 (Homo sapiens) (UniProt Q9P1W9). As to conditions: at 0.1 µM.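 Further: reported value is the mean percent inhibition of PIM2, measured in the GSK PKIS kinase inhibitor set screen.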
Serine/threonine-protein kinase pim-2 (Homo sapiens), sequence (Q9P1W9 whole entry, looked up): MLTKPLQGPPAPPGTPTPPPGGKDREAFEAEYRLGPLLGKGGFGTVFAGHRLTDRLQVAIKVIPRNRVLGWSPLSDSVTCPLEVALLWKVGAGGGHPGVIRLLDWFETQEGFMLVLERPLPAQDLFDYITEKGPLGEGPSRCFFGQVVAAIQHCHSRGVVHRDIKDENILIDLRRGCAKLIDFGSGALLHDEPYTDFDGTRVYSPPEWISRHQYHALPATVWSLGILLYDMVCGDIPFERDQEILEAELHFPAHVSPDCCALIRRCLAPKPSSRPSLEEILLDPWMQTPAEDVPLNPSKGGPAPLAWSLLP
In assay [20] the target is Serine/threonine-protein kinase MARK2 (Homo sapiens) (UniProt Q7KZI7). The conditions noted are these: at 0.1 µM.

MAP/microtubule affinity-regulating kinase 3 (Homo sapiens), sequence (P27448 whole entry, looked up): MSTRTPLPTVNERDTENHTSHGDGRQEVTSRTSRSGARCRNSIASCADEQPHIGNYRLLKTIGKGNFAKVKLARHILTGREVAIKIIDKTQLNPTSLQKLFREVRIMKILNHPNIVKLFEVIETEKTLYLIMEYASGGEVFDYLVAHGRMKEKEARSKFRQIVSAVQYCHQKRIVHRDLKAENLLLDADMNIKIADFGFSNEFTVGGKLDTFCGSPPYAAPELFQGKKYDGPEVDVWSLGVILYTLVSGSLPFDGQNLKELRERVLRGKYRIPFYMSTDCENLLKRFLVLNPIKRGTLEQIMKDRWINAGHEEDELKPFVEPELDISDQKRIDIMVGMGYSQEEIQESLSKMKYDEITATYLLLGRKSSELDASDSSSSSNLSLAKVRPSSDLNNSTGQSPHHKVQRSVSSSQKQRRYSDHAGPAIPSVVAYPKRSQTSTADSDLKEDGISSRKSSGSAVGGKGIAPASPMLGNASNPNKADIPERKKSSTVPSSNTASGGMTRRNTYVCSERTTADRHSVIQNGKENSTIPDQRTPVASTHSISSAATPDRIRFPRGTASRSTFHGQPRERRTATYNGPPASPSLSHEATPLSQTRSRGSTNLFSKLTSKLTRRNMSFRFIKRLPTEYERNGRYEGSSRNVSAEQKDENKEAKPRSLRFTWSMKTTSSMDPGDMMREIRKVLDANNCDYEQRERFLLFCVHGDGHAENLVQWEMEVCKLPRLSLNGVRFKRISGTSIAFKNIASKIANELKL
Phosphorylase b kinase gamma catalytic chain, skeletal muscle/heart isoform (Homo sapiens), sequence (Q16816 whole entry, looked up, canonical isoform): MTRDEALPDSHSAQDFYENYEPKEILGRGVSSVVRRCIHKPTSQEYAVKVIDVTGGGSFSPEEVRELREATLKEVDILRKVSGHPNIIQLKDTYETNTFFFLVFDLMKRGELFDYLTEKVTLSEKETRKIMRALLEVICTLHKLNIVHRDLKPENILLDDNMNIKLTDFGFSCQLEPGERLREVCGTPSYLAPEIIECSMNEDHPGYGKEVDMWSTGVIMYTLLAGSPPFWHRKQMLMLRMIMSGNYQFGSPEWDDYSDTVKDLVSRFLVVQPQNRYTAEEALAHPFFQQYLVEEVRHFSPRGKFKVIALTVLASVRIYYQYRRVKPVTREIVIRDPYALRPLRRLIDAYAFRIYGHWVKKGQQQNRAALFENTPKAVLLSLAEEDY

With `COc1ccc(-c2ccncc2)cc1C(N)=O`, the inhibition turned out to be 5.66% in assay [1]; 1.72% in assay [2]; 2.64% in assay [3]; 3.65% in assay [4]; 8.7% in assay [5]; 2.15% in assay [6]. Also, the inhibition in assay [7] was 5.97%; in assay [8] it was 0.23%; in [9] it was 6.75%; in assay [10] it was 0.17%; in assay [11], -0.78%; in assay [12], -0.33%. Also, the inhibition in assay [13] turned out to be 2.55%; in [14], 3.87%; in assay [15] it was 5.73%; in assay [16], 5.45%; in assay [17], 0.06%; in [18], 2.13%. Also, the inhibition in [19] was -0.49%.
For `CCn1c(-c2nonc2N)nc2c(C#CC(C)(C)O)nc(CN3CCCC3)cc21`, the inhibition in assay [1] is 15.4%; in assay [2] it was 3.5%; in [3], 7.13%; in assay [4] it was 1.68%; in [5], 5.55%; in assay [6] it was -0.28%. Moreover, the inhibition was 0.88% in assay [7]; -0.06% in [8]; 1.84% in assay [9]; 3.94% in [20]; 10% in assay [10]; 0.49% in assay [11]. Further, the inhibition in assay [12] was 1.59%; in [13] it was 2.9%; in [14], 2.56%; in assay [15], -2.3%; in assay [16], -1.9%; in [17], 0.28%. Moreover, the inhibition in assay [18] is -0.73%; in [19], 0.26%.
Consider `N#Cc1c(NC(=O)c2cccc3ccccc23)sc2c1CCCC2`, for which the inhibition in assay [1] was 0.94%; in assay [2], 2.49%; in assay [3], 1.96%; in assay [4], 4.2%; in assay [5], 7.39%; in [6] it was 1.49%. In addition, the inhibition is 4.73% in assay [7]; 1.09% in [8]; 1.55% in assay [9]; 0.64% in [20]; 1.22% in assay [10]; -0.47% in [11]. Further, the inhibition in assay [12] was -1.11%; in assay [13], 8.32%; in assay [14], 5.08%; in [15] it was 2.74%; in [16] it was 1.46%; in assay [17] it was 0.51%. In addition, the inhibition in [18] is 0.27%; in [19], -0.34%.
With `CC(C)=Cc1cccc2c1/C(=N/Nc1ccc(S(N)(=O)=O)cc1)C(=O)N2`, the inhibition in assay [1] was 20.6%; in [2], 1.89%; in [3], 20%; in [4] it was 0.98%; in [5], 25.6%; in assay [6], 0.23%. The inhibition in assay [7] is 7.18%; in assay [8], 1.9%; in assay [9] it was 4.65%; in assay [20], 1.87%; in assay [10], 14.2%; in assay [11], 0.93%. Moreover, the inhibition in assay [12] stood at 1.77%; in assay [13], 0.64%; in assay [14], 26.6%; in assay [15] it was 1.74%; in assay [16] it was 8.45%; in assay [17], 1.05%. For the same compound, the inhibition in assay [18] amounted to 1.77%; in [19], 0.72%.
With `O=C1NC(=O)C(c2ccccc2Cl)=C1Nc1cccc(O)c1`, the inhibition worked out at 13.6% in assay [1]; 0.9% in assay [2]; 8.27% in assay [3]; 1.6% in [4]; 4.56% in assay [5]; 0.62% in assay [6]. Further, the inhibition in assay [7] is 2.78%; in assay [8], 0.71%; in [9], 0.58%; in [20], 1.47%; in [10] it was 8.31%; in [11] it was 0.42%. For the same compound, the inhibition in [12] was -0.94%; in assay [13], 1.1%; in [14], 1.82%; in assay [15], 3.35%; in assay [16], 0.71%; in [17], 1.24%. The inhibition in [18] was 1.62%; in assay [19], -0.21%.
Take `CCCN1CCC=C(c2ccc(Nc3nc(Nc4ccccc4C(N)=O)c4cc[nH]c4n3)c(C)c2)C1`: the inhibition is 20.8% in assay [1]; 3.18% in assay [2]; 13.7% in [3]; 10% in [4]; 44.7% in [5]; 2.32% in assay [6]. Moreover, the inhibition in assay [7] is 3.91%; in assay [8], 1.78%; in assay [9], 7.47%; in assay [20], 1.68%; in [10], 14.6%; in [11], -1.89%. Further, the inhibition is -1.19% in assay [12]; -1.86% in [13]; 48.2% in assay [14]; 7.18% in [15]; 16.4% in assay [16]; 2.16% in [17]. Moreover, the inhibition in assay [18] was 7.46%; in assay [19], 0.34%.
Regarding `CS(=O)(=O)CCN(CC#N)Cc1ccc(-c2ccc3ncnc(Nc4ccc(OCc5cccc(F)c5)c(Cl)c4)c3c2)o1`, the inhibition was -0.24% in [1]; 0.8% in [2]; -0.12% in assay [3]; 3.85% in [4]; 8.4% in assay [5]; 1.32% in assay [6]. The inhibition is 5.64% in [7]; 2.33% in assay [8]; 11.5% in assay [9]; -0.92% in assay [20]; -1.1% in assay [10]; -0.15% in assay [11]. Further, the inhibition in [12] is -0.89%; in assay [13], 2.68%; in [14], 5.37%; in assay [15], 1.91%; in assay [16], 1.52%; in assay [17] it was -1.56%. The inhibition in assay [18] was -0.76%; in assay [19] it was -4.12%.
On to `NS(=O)(=O)c1cccc(-c2ccc3c(NC(=O)C4CC4)n[nH]c3c2)c1`, for which the inhibition was 3.86% in assay [1]; 1.62% in [2]; 6.55% in assay [3]; 0.79% in assay [4]; 3.48% in assay [5]; -0.26% in assay [6]. The inhibition is 7.26% in assay [7]; -1.27% in [8]; 1.02% in assay [9]; 0.51% in assay [20]; 4.42% in assay [10]; -1.09% in assay [11]. Further, the inhibition in [12] is -1.37%; in assay [13] it was 2.99%; in assay [14], 2.11%; in assay [15], -4.36%; in [16] it was -2.76%; in [17] it was -0.14%. In addition, the inhibition in assay [18] amounted to 1.01%; in assay [19] it was 0.46%.
Regarding `COc1cc2c(cc1Nc1nc(N3CCc4ccccc43)c3cc[nH]c3n1)N(C(=O)CN(C)C)CC2`, the inhibition in assay [1] was 6.25%; in assay [2] it was 0.37%; in assay [3] it was 1.93%; in assay [4], 1.9%; in assay [5] it was 2.27%; in assay [6] it was 1.09%. Moreover, the inhibition was 5.08% in [7]; 0.08% in assay [8]; 7.67% in [9]; 1.14% in [20]; 0.39% in assay [10]; 1.45% in assay [11]. Moreover, the inhibition in assay [12] was -0.16%; in [14] it was 3.14%; in [15] it was 3.23%; in assay [16], 0.08%; in assay [17], 0.66%; in assay [18] it was -0.15%. The inhibition in assay [19] is -0.35%.
With `Nc1ncnc2occ(-c3ccc(NC(=O)Nc4cccc(C(F)(F)F)c4)cc3)c12`, the inhibition is 5.23% in assay [1]; 2.8% in assay [2]; 4.23% in assay [3]; 3.16% in assay [4]; 11.2% in assay [6]; 38.7% in [7]. The inhibition was 9.53% in [8]; 53.9% in assay [9]; 1.27% in [20]; 3.83% in assay [10]; -0.58% in assay [11]; 0.31% in assay [12]. The inhibition in assay [13] stood at 6.3%; in assay [14] it was 10.2%; in assay [15] it was 6.43%; in assay [16] it was 4.64%; in assay [17], 1.56%; in assay [18] it was 2.28%. Besides, in assay [19], the inhibition stood at 0.42%.
Consider `COc1ccc2cc(-c3c(-c4ccncc4)nc(-c4ccc([S+](C)[O-])cc4)n3C)ccc2c1` (stereo unspecified), for which the inhibition in [1] came out at 0.76%; in assay [2], 1.4%; in [3], 1.07%; in [4], 2.76%; in assay [5], 6.5%; in [6], 2.19%. Moreover, the inhibition in assay [7] is 3.02%; in assay [8], 0.53%; in assay [9], 0.5%; in assay [20] it was 0.3%; in assay [10], 2.02%; in assay [11], 0.01%. Moreover, the inhibition in assay [12] is -1.68%; in assay [13] it was 2.27%; in assay [15], 4.08%; in [16], 1.1%; in assay [17], -0.22%; in assay [18] it was 0.54%. The inhibition in assay [19] is -0.02%.

(Values after ChEMBL document CHEMBL1961873, “Compounds: GSK PKIS; Assays: Nanosyn kinase panel” (2012).)
